Measurements reported in PubChem BioAssay (NCATS).
“And” between values parts separate entries of the source, which are not always exact repeats. Equal values may be shown once. A number with no mark means an inactive call. Records with an inconclusive call do not appear. Entries that show only a call come without a potency. For some assays here: Measured potencies and affinities stand elsewhere. The source made the active and inactive calls. Unless noted, the rule behind the calls is not given here.

Columns and labels:
[1] = qHTS assay for cell viability of HEK293 cells (AID 743288; active = well fitted curve in the direction sought with a large enough effect; an effect the other way counts as inactive or inconclusive; note: nearly all actives have a fitted effect of over 50% in size); settings: ATP luminescence (CellTiter-Glo), 18 h; max response: active compounds read low
Method in brief: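 Readout is luciferase-coupled ATP content (CellTiter-Glo luminescence, 30 min room temperature) as a measure of metabolically competent cells. Parental HEK293 cells were plated 5 h or more before compound addition, then treated 18 h at 37 C.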

[2] = qHTS assay for cell viability of the p53RE-bla HCT-116 cell line (AID 743292; active = well fitted curve in the direction sought with a large enough effect; an effect the other way counts as inactive or inconclusive; note: nearly all actives have a fitted effect of over 55% in size)
Method in brief: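 ATP-based luminescent viability (CellTiter-Glo, 30 min RT) after 16 h compound treatment at 37 C of p53RE-bla HCT-116 cells, seeded at 4,000 cells/well and rested 5 h before dosing.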

[3] = Ebola virus entry assay, ratio channel
[4] = Ebola virus entry assay, green channel fluorescence
[5] = Ebola virus entry assay, reporter ratio channel; Channel type: primary
[6] = Ebola virus entry assay, blue channel (ratio component)
[7] = qHTS Assay for Identifying Gametocytocidal Compounds (AID 743244; active = well fitted curve in the direction sought with a large enough effect; an effect the other way counts as inactive or inconclusive;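 note: actives lower the fluorescent signal which means gametocytes are killed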); settings: P. falciparum 3D7 stage III-V gametocytes, alamarBlue, 72 h; max response: active compounds read low
Method in brief: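 Fluorescence at Ex 525/Em 598 nm, recorded 24 h after alamarBlue addition, reports residual metabolic activity of 3D7 gametocytes (stages III–V) following 72 h compound exposure at 37 °C, 5% CO2.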

Row | Structure (SMILES) | max response [1] | Potency [2] | outcome [3] | outcome [4] | outcome [5] | outcome [6] | max response [7] | AC50 [5] | AC50 [3]
1 | c1cc2ccc3cccc4ccc(c1)c2c34 | -10.7% and -22.9% | inactive | inactive | inactive | inactive | inactive |  |  | 
2 | O=[N+]([O-])c1c(Cl)c(Cl)cc(Cl)c1Cl | -0.234% | inactive | inactive | inactive | inactive | inactive | -14.2% |  | 
3 | Nc1ccc(Sc2ccc(N)cc2)cc1 | 1.17% and -4.98% | inactive | inactive | inactive | inactive | inactive |  |  | 
4 | CN(C)c1ccc(N=NS(=O)(=O)O)cc1 |  |  | inactive |  | inactive |  |  |  | 
5 | Nc1ccc(Cl)cc1N | -8.79% and -16.5% | inactive | inactive | inactive |  | inactive | -15.5% | 35.5 µM (active) | 
6 | Nc1ccc(Cl)cc1 | -6.22% | inactive | inactive | inactive | inactive | inactive | 4.15% |  | 
7 | C[N+](C)(C)CC(=O)O |  |  | inactive | inactive | inactive | inactive | -4.91% |  | 
8 | CC(C)(C)C(O)C(Oc1ccc(Cl)cc1)n1cncn1 (stereo unspecified) | -2.21% | inactive | inactive | inactive | inactive | inactive | 12.8% |  | 
9 | NCCO |  |  | inactive | inactive | inactive | inactive |  |  | 
10 | CC1(C)CC/C(=C/c2ccc(Cl)cc2)C1(O)Cn1cncn1 (stereo unspecified) |  |  | inactive | inactive | inactive | inactive | -5.52% |  | 
11 | C=CC(=O)NCNC(=O)C=C | 3.56% and -2.17% | inactive | inactive | inactive | inactive | inactive | 11% |  | 
12 | O=C(Nc1ccccc1-c1ccc(Cl)cc1)c1cccnc1Cl | -25.4% | inactive |  | inactive | inactive | inactive | 10.9% |  | 22.4 µM (active)
13 | COC(C)(C)CCCC(C)C/C=C/C(C)=C/C(=O)OC(C)C (stereo unspecified) | -16.1% and -28.4% | inactive | inactive | inactive | inactive | inactive | -9.95% |  | 
14 | ClC1=C(Cl)[C@]2(Cl)[C@@H]3[C@@H]4C[C@@H]([C@H]5O[C@@H]45)[C@@H]3[C@@]1(Cl)C2(Cl)Cl | -27.3% | inactive |  | inactive |  | inactive |  | 5.62 µM (active) | 5.62 µM (active)
15 | CC(C)(C)c1nnc(NS(=O)(=O)c2ccccc2)s1 |  |  | inactive | inactive | inactive | inactive |  |  | 
16 | CCCCC(CC)COC(=O)c1ccccc1C(=O)OCC(CC)CCCC (stereo unspecified) | -14% and -11% | inactive | inactive | inactive | inactive | inactive | 10.4% |  | 
17 | COc1ccc(C(c2ccc(OC)cc2)C(Cl)(Cl)Cl)cc1 | -23.2% and -28.9% and -19.6% | inactive |  | inactive |  |  | -11% | 22.4 µM (active) | 22.4 µM (active)
18 | CC(C)NCC(O)c1ccc([N+](=O)[O-])cc1 (stereo unspecified) |  |  | inactive | inactive | inactive | inactive | -16.1% |  | 
19 | COc1nn(CSP(=S)(OC)OC)c(=O)s1 | -26% | inactive | inactive | inactive | inactive | inactive | 14.2% |  | 
20 | CCCCCCCCCC(CC)c1ccc(S(=O)(=O)O)cc1 (stereo unspecified) | -11.2% and -4.04% | inactive |  | inactive |  |  | -5.24% and 45.2% | 31.6 µM (active) | 31.6 µM (active)
21 | OCCCBr | 2.95% | inactive | inactive | inactive | inactive | inactive | 31% |  | 
22 | O=[N+]([O-])/N=C1\NCCN1Cc1ccc(Cl)nc1 | -6.64% | inactive | inactive | inactive | inactive | inactive | 3.56% and 4.82% |  | 
23 | O=S(=O)(O)C(F)(F)C(F)(F)C(F)(F)C(F)(F)C(F)(F)C(F)(F)C(F)(F)C(F)(F)F | -7.88% and -13.4% | inactive | inactive | inactive | inactive | inactive | -9.5% |  | 
24 | O=C(O)CCCOc1ccc(Cl)cc1Cl | -3.48% | inactive | inactive | inactive | inactive | inactive | 19% |  | 
